We go through 15 compounds from PubChem BioAssay.

In test [1] the test system is TRPC4 beta (transient receptor potential cation channel C4), mouse. Nature of the test: activators of mouse TRPC4 channel, confirmation, cell-based, Fluo4 calcium, HEK293 TRPC4beta/mu-opioid, duplicates, 10 µM (AID 2426;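 active = fluorescence ratio normalized to control raised more than 50% in primary screen plus both repeat runs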;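 for activation: percent rise of integrated ratio over buffer wells lacking compound which define 0%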). To be noted: Fluo4 calcium fluorescence, at 10 µM; stronger effect = higher value.
In test [2] the test system is transient receptor potential cation channel C4 beta (TRPC4), mouse. Briefly: activators of mouse TRPC4 channel, confirmation, cell-based, second round, Fluo4, HEK293 TRPC4beta/mu-opioid, 1 µM (AID 2461;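 active = primary screen active and over 50% activation in each of two duplicate runs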). To be noted: Fluo4 calcium fluorescence, at 1 µM; stronger effect = higher value.
Test [3] relates to TRPC4 (transient receptor potential cation channel C4 beta), mouse. Briefly: positive allosteric modulators of mouse TRPC4, confirmation, cell-based, second round, Fluo-4, HEK293 TRPC4beta/mu-opioid, 1 µM (AID 2554;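 active = primary screen hit whose fluorescence ratio, in both repeats, exceeds the weak agonist control mean by 3 SD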). To be noted: DAMGO EC20, Fluo-4 calcium flux, at 1 µM; stronger effect = higher value. (Calcium assays in cells follow changes in intracellular calcium, usually with a dye or a luminescent sensor.)

Test [4] relates to TRPC4 beta (transient receptor potential cation channel C4), mouse. Briefly: positive allosteric modulators of mouse TRPC4, confirmation, cell-based, Fluo-4, HEK293 TRPC4beta/mu-opioid (AID 2555;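 active = primary screen hit whose calcium fluorescence ratio, in both repeats, exceeds the weak agonist control mean by 3 SD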). To be noted: DAMGO EC20, Fluo-4 calcium flux, at 10 µM; stronger effect = higher value.
Test [5] addresses Short transient receptor potential channel 4 (Mus musculus) (UniProt Q9QUQ5). Briefly: inhibitors of mouse TRPC4 channel, confirmation, cell-based, Fluo4, HEK293 TRPC4beta/mu-opioid (AID 2636;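 active = calcium signal cut by more than 3 SD below the full-agonist control yet still positive, in both repeats and the earlier primary screen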). To be noted: DAMGO, Fluo4 calcium flux, at 10 µM; stronger effect = higher value.
Test [6] shares this target. Nature of the test: inhibitors of mouse TRPC4 channel, confirmation, cell-based, second round, Fluo4, HEK293 TRPC4beta/mu-opioid, 1 µM (AID 2637;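 active = calcium signal ratio cut to more than 3 SD under the fully stimulated control mean yet still positive, in both repeats and the primary screen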;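 for inhibition: percent of integrated ratio relative to wells lacking test compound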). To be noted: Fluo4 calcium flux, DAMGO, at 1 µM; stronger effect = higher value.
Test [7] shares this target. Nature of the test: mouse TRPC4 channel activators, dose response, cell-based, HEK293 TRPC4/mu-opioid, Fluo-4 calcium (AID 434937).
Test [8] has the same target. Briefly: TRPC4 positive allosteric modulators, dose response, cell-based, HEK293 TRPC4/mu-opioid, Fluo-4 calcium, EC20 DAMGO (AID 434941;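 active = earlier screen potentiator hit that boosts the TRPC4 ion channel at some dose, with a dose response; inactive = no potentiation, no dose response, or not a prior hit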;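 note: calcium entry triggered by an EC20 dose of DAMGO at the co-expressed mu-opioid receptor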).
The target of test [9] is Short transient receptor potential channel 6 (Mus musculus) (UniProt Q61143). Nature of the test: inhibition of mouse TRPC6 channel, confirmation, selectivity assay for TRPC4 inhibitor project, cell-based, HEK293, membrane potential dye, duplicate (AID 434948;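 active = active in primary screen and both duplicates, each dropping signal beyond three positive-control SD with fluorescence still positive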). To be noted: HEK293 TRPC6, membrane potential dye fluorescence, at 10 µM, stimulated with maximal-effect acetylcholine; stronger effect = higher value.

The target is the same in test [10]. Briefly: activation of mouse TRPC6 channel, confirmation, selectivity assay for TRPC4 activator project, cell-based, HEK293, membrane potential dye, duplicate (AID 434950;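 active = membrane potential signal rise above negative control mean plus 3 SD in both duplicates, also active in the earlier TRPC4 screen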). To be noted: HEK293 TRPC6, membrane potential fluorescence, at 10 µM; stronger effect = higher value.
Test [11] has the same target. Nature of the test: TRPC6 potentiation by TRPC4 potentiator hits, confirmation, selectivity assay for TRPC4 potentiator project, HEK293 cells, membrane potential dye, duplicate (AID 434952;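 active = compound raising the membrane signal above positive-control mean plus 3 SD in both repeats, and a primary screen hit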). To be noted: HEK293 TRPC6, membrane potential dye fluorescence, at 10 µM, maximal acetylcholine added after compound; stronger effect = higher value.
Test [12] has as its target Short transient receptor potential channel 4 (Mus musculus) (UniProt Q9QUQ5). Nature of the test: calcium flux activators in TRPC4/5HT1a cells, counter-screen for TRPC4 activator project, cell-based, second counter screen, HEK293 TRPC4/5HT1a, Fluo-4 (AID 434977;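 active = calcium signal rise above buffer-control mean plus 5 SD in both duplicates, and also a hit in the primary screen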). To be noted: Fluo-4 calcium flux, at 10 µM; stronger effect = higher value.
A short description of test [13]: calcium flux inhibitors in TRPC4/5HT1a cells, confirmation, counter-screen for TRPC4 inhibitor project, cell-based, second counter screen, HEK293 TRPC4/5HT1a, Fluo-4 (AID 434978;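 active = primary screen active whose calcium signal fell more than 3 SD beyond the full-serotonin control mean in both duplicate plates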;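 for outcome: serotonin given first at submaximal then at maximal dose after compound preincubation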). To be noted: Fluo-4 calcium flux, at 10 µM, serotonin added to trigger calcium flux; stronger effect = higher value.
Test [14] deals with TRPC4 (mouse), co-expressed with 5HT1a in HEK293. Nature of the test: calcium flux potentiators in TRPC4/5HT1a cells, confirmation, counter-screen for TRPC4 potentiator project, cell-based, second counter screen, HEK293 TRPC4/5HT1a, Fluo-4 (AID 434979;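 active = signal rise over 3 SD above mean of control wells given weak agonist, in both repeats and first screen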). To be noted: Fluo-4 calcium flux, at 10 µM, serotonin added at its EC20 dose; stronger effect = higher value.
Test [15] in a line: calcium flux activation in mu-opioid HEK293 cells, confirmation, counter-screen for TRPC4 activator project, cell-based, HEK293 mu-opioid receptor line (AID 449723;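 active = hit in primary screen, with calcium signal over 5 SD above buffer well mean in both duplicates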;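 note: counter screen cells carry the mu-opioid receptor alone and lack TRPC4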). To be noted: Fluo-4 calcium fluorescence, at 10 µM; stronger effect = higher value.
Test [16] is described as follows: calcium flux enhancement in mu-opioid HEK293 cells, confirmation, counter-screen for TRPC4 allosteric potentiator project, cell-based, HEK293 mu-opioid receptor line (AID 449724;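 active = calcium signal rise more than 3 SD above the low-dose agonist control mean, in both duplicate plates and the primary screen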;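 note: HEK293 cells carrying mu-opioid receptor only with no TRPC4 channel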). To be noted: Fluo-4 calcium flux, at 10 µM, compound added before EC20 DAMGO stimulus; stronger effect = higher value.

For part of these data: Measured potencies and affinities stand elsewhere. Activity calls are given as the source filed them.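 Rule for the calls, unless noted: active = primary screen activator hit with a dose response curve and TRPC4 channel activation at any tested dose; inactive = no activation, no dose response, or not a primary hit.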

Sequence of Short transient receptor potential channel 4 (Mus musculus) (Q9QUQ5 whole entry, looked up): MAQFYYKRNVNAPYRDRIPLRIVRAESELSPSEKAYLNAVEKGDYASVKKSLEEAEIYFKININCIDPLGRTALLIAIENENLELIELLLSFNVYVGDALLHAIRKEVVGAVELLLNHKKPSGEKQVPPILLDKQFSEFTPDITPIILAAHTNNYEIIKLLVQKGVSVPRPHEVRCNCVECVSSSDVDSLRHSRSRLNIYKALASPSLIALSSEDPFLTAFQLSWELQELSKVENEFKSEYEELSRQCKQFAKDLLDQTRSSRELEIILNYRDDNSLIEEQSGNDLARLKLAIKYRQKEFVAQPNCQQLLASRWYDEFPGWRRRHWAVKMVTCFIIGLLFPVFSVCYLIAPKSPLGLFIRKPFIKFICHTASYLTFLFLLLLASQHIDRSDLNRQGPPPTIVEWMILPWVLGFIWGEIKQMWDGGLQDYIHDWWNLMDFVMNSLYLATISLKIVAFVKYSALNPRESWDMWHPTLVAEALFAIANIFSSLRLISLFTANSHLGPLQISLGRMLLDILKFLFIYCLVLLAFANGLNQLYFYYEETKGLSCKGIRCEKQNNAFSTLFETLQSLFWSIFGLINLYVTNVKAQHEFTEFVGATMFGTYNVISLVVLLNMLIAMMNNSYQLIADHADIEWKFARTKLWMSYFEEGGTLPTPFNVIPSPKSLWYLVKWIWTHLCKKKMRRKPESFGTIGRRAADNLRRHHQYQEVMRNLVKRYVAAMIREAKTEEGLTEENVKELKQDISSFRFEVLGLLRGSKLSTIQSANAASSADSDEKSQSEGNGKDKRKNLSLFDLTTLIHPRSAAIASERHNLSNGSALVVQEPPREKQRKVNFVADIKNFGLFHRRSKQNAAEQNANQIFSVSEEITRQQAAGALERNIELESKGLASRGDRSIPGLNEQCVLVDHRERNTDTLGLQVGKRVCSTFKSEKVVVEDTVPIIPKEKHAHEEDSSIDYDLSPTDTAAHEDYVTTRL
Sequence of Short transient receptor potential channel 6 (Mus musculus) (Q61143 whole entry, looked up): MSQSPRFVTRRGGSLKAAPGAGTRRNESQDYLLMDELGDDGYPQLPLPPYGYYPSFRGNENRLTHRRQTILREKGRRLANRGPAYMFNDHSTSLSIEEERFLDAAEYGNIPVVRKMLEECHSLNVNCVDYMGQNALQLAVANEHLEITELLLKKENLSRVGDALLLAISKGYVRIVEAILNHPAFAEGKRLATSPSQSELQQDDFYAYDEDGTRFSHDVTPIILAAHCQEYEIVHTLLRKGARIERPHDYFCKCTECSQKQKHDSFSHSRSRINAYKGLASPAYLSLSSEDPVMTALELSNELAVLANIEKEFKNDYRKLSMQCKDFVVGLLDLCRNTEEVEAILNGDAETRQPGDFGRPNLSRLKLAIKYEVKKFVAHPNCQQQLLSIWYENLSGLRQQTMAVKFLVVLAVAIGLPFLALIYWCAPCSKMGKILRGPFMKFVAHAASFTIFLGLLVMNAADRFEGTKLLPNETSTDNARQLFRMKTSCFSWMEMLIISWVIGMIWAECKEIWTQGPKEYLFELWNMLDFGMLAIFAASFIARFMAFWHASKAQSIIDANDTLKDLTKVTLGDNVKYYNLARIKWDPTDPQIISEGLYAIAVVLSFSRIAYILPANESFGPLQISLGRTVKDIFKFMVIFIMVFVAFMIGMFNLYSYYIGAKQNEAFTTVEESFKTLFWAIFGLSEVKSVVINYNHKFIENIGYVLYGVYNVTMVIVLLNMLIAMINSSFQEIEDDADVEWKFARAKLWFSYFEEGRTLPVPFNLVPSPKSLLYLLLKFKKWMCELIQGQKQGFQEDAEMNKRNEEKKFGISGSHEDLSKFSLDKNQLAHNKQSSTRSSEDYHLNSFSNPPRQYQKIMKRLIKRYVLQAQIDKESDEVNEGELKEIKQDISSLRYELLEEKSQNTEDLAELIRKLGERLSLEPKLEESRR

In general, inhibition refers to the change of the read-out against control, counted positive when it falls. For `CC1Oc2ccccc2C=C1/C=N/Nc1ccc(C(=O)O)cc1` (stereo not given), the outcome in [1], in test [2], in test [3], in test [4], in [7] and in [8] was inactive. Further, the compound was called inactive in test [9], in test [10], in test [11], in test [12], in test [14] and in test [15]. Further, the outcome in [16] was inactive. For the same compound, the inhibition in test [5] was 82% (active); in test [6], 51% (active); in test [13], 38.1% (active).

Regarding `CN1CCN(c2ccc(NC(=O)c3ccc(Br)o3)cc2)CC1`, the result in test [1], in test [2], in test [3], in test [4], in [7] and in test [8] was inactive. For the same compound, the result in test [9], in test [10], in test [11], in [12], in [13] and in test [14] was inactive. Further, the outcome in [15] and in [16] was inactive. Moreover, the results for the inhibition in test [5] and in test [6] were 91% (active) and 46% (active), respectively.

As for `NC(=O)c1nsc(C(=O)N(Cc2ccco2)C(C(=O)NCC2CCCO2)c2ccc(F)cc2)c1N` (stereo not given), the result in [1], in [2], in test [3], in [4], in test [6] and in [7] was inactive. Besides, the result in test [8], in [9], in [10], in test [11], in test [12] and in [13] was inactive. In addition, the outcome in test [14], in test [15] and in test [16] was inactive. The inhibition in test [5] was 76% (active).

Turning to `Clc1ccc(C[n+]2cc(-c3ccccc3)n3c2CCC3)cc1Cl`, the result in [1], in [2], in [3], in test [4], in test [7] and in [8] was inactive. Further, the call in [9], in test [10], in test [11], in test [12], in test [14] and in test [15] was inactive. Besides, the result in test [16] was inactive. The results for the inhibition in [5], in [6] and in test [13] were 93% (active), 60% (active) and 25.4% (active), respectively.

On to `Cc1ccc(C)c2nc3sc(C(=O)O)cc3cc12`, for which the outcome in test [1], in test [2], in test [3], in test [4], in [6] and in test [7] was inactive. The result in test [8], in [9], in test [10], in [11], in test [12] and in test [14] was inactive. For the same compound, the result in test [15] and in [16] was inactive. Also, the inhibition in [5] was 83% (active); in test [13], 30.9% (active).

Regarding `N/C(Cc1cccc2ccccc12)=N\OC(=O)c1cccs1`, the outcome in test [1], in test [2], in test [3], in test [4], in test [7] and in test [8] was inactive. Moreover, the outcome in [9], in [10], in test [11], in test [12], in [13] and in test [14] was inactive. For the same compound, the outcome in test [15] and in test [16] was inactive. Moreover, the inhibition in test [5] is 54% (active); in test [6], 55% (active).

As to `CC(=O)Nc1ccc(S(=O)(=O)NC2=C(N3CCN(Cc4ccccc4)CC3)C(=O)c3ccccc3C2=O)cc1`, the result in [1], in [2], in test [3], in test [4], in [7] and in test [8] was inactive. For the same compound, the compound was called inactive in test [10], in test [11], in [12], in test [13], in [14] and in test [15]. For the same compound, the outcome in [16] was inactive. For the same compound, the values for the inhibition in test [5], in test [6] and in test [9] were 72% (active), 40% (active) and 30% (active), respectively.

On to `C=CCn1cnc2scc(-c3ccc(CC)cc3)c2c1=O`, for which the result in test [1], in [2], in [3], in test [4], in [6] and in test [7] was inactive. Also, the outcome in test [8], in test [9], in test [10], in test [11], in test [12] and in test [13] was inactive. Moreover, the outcome in [14], in test [15] and in test [16] was inactive. The inhibition in test [5] is 57% (active).

For `O=C1Nc2cc(C(=O)NCCCN3CCOCC3)ccc2S/C1=C/c1ccccc1F`, the outcome in [1], in [2], in [3], in test [4], in test [5] and in test [6] was inactive. The result in [7], in [8], in test [9], in test [10], in test [11] and in test [12] was inactive. For the same compound, the outcome in test [13], in [14], in test [15] and in [16] was inactive.

Take `CC12CN3CC(C)(CN(C1)C3c1ccc(Cl)cc1Cl)C2O` (stereo not given): the activation in test [1] is 66% (active). The result in [2], in [3], in test [4], in test [5], in test [7] and in test [8] was inactive. Further, the call in [9], in test [10], in test [11], in test [12], in test [13] and in [14] was inactive. For the same compound, the result in test [15] and in test [16] was inactive. In addition, the inhibition in test [6] was 64% (active).

`COc1ccc(C(CNc2ccc(C(F)(F)F)cn2)N(C)C)cc1OC` (stereo not given): the result in test [1], in test [2], in test [3], in test [4], in test [5] and in test [7] was inactive. Also, the result in [8], in [9], in test [10], in test [11], in [12] and in test [13] was inactive. Moreover, the result in test [14], in [15] and in test [16] was inactive. Further, the inhibition in test [6] was 69% (active).

Regarding `Nc1c2c(nc3ccccc13)CCC2`, the result in test [1], in [2], in test [3], in [4], in [7] and in test [8] was inactive. The call in test [10], in [11], in test [12], in [14], in test [15] and in test [16] was inactive. In addition, the inhibition in test [5] is 97% (active); in test [6], 44% (active); in test [9] it was 16.5% (active); in test [13], 29.6% (active).

`O=C(CSc1nc(=O)n(CCN2CCOCC2)c2c1CCC2)Nc1ccc(OC(F)(F)F)cc1`: the result in test [1], in test [2], in test [3], in test [4], in test [6] and in test [7] was inactive. In addition, the result in test [8], in test [9], in test [10], in test [11], in test [12] and in test [13] was inactive. For the same compound, the result in [14], in test [15] and in test [16] was inactive. Besides, in [5], the inhibition was 69% (active).

Consider `COc1cc(CN(C)CC2CCCN(CCc3ccccc3F)C2)cc(Cl)c1OC` (stereo not given), for which the result in test [1], in test [2], in test [3], in [4], in test [6] and in test [7] was inactive. Moreover, the outcome in test [8], in [9], in [10], in test [11], in test [12] and in test [14] was inactive. For the same compound, the outcome in test [15] and in test [16] was inactive. In addition, the results for the inhibition in test [5] and in test [13] were 93% (active) and 0.1% (active), respectively.

Regarding `Cc1ccc(-c2csc(NC(=O)C3CC=CCC3C(=O)O)c2C(=O)OC(C)C)cc1` (stereo not given), the result in test [1], in test [2], in [3], in test [4], in test [5] and in [6] was inactive. In addition, the result in test [7], in test [8], in [9], in [10], in test [11] and in test [12] was inactive. In addition, the result in test [14], in test [15] and in test [16] was inactive. In test [13], the inhibition is 20.1% (active).
